# DT40 TDP1 no CPT – qHTS for Inhibitors of human tyrosyl-DNA phosphodiesterase 1 (TDP1): qHTS in cells in absence of CPT; DT40 Tdp1-/- hTDP1 cells, no CPT, ATP luminescence, 48 h; Potency, µM (top dose mostly 46.2 µM), for the others: at the top dose activity change, negative = growth inhibition, most hits filed as inhibitors; hit rate 15% among 420,000; further: potency means the concentration at half of the fitted maximal effect; nearly all actives have a fitted effect of over 55% in size
#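 Luminescent ATP content (CellTiter-Glo) served as the growth readout. Knockout chicken DT40 cells expressing human TDP1 were exposed to compounds without camptothecin for a minimum 48 hr at 37 °C.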
# HT1080-NT tox – qHTS for induction of synthetic lethality in tumor cells producing 2HG: qHTS for the HT-1080-NT fibrosarcoma cell line | HT-1080-NT fibrosarcoma viability, CellTiter-Glo ATP luminescence, 48 h | Potency, µM (highest dose often 46.1 µM), for inactives: top-dose activity, negative = less viability, actives largely listed as cytotoxic | hit rate 1.6% among 360,000 | AID 686970, 2013;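 further: NT is the 2HG producing partner of a matched IDH1 knockdown line; potency means the concentration at half of the fitted maximal effect; 0% = DMSO-treated cells and -100% = media-only wells without cells; nearly all actives have a fitted effect of over 55% in size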
#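 Viability by CellTiter-Glo luminescence after 48 h compound exposure at 37C of HT-1080-NT cells (750/well, RPMI, 5% FBS). % activity scaled between DMSO wells and medium-only wells, then curve-fitted and categorized by curve class.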
# HT1080 IDH1KD tx – qHTS for induction of synthetic lethality in tumor cells producing 2HG: qHTS for the HT-1080-IDH1KD cell line; AID 686971, 2013; Potency, µM (titrated, usually from 46.1 µM), without a hit: top-dose activity, negative = toxicity, usual class: cytotoxic; HT-1080 IDH1 knockdown viability, ATP luminescence, 48 h; hit rate 2% among 360,000;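 further: potency means the concentration at half of the fitted maximal effect; 0% = DMSO wells and -100% = cell-free medium wells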
#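 CellTiter-Glo luminescence after 48 h compound exposure at 37 degrees C of IDH1-knockdown HT-1080 cells in 5% FBS RPMI. %Activity scaled between DMSO wells and cell-free media wells, with curves fitted and assigned curve classes.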
# IL-1B inflam inh – qHTS for Inhibitors of Inflammasome Signaling: IL-1-beta AlphaLISA Primary Screen | THP-1 LPS/ATP IL-1B secretion, AlphaLISA, 16 h; hits give low values | activity change, % at 57.5 µM | hit rate 4.7% among 360,000 | AID 743279, 2014; in the data active means activity change below about -50%; inconclusive means mostly about -30% to -49%
#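 THP-1 cells pretreated 1 hr with compounds (up to 57.5 uM final), then stimulated with LPS (250 ng/mL final) plus ATP (1.25 mM final); secreted IL-1B measured by AlphaLISA after 16 hr, decreased signal indicating inhibition.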
# TDP1 cell CPT – qHTS for Inhibitors of human tyrosyl-DNA phosphodiesterase 1 (TDP1): qHTS in cells in presence of CPT; chicken DT40 Tdp1-/-;hTDP1 cells + 20 nM CPT, ATP luminescence, 48 h; AID 686979, 2013; hit rate 12% among 420,000; Potency, µM (highest dose often 46.2 µM), for inactives: at the top dose activity change, negative = growth inhibition, most hits filed as inhibitors; further: potency means the concentration at half of the fitted maximal effect; nearly all actives have a fitted effect of over 55% in size
#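 Chicken DT40 Tdp1-/- cells stably complemented with human TDP1 were seeded at 400 cells/well in medium containing 20 nM camptothecin, exposed to pin-transferred compounds, and grown at 37 °C for at least 48 hr. Viability was read as ATP luminescence.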
# Starred values were filed as active, the others as inactive; ? = inconclusive; / = no result given; [ ] = another dose, or the depositor's remark. Shown are actives, neighbours in structure and some others; about 19% of the full set was active somewhere. Unless noted, the call rests on the fitted dose curve; in most records, active means well fitted curve in the direction sought with a large enough effect; inconclusive means small, poorly fitted or top-dose-only effect, or another doubt; inactive means no such curve, though single readings can be large; an effect the other way counts as inactive or inconclusive. Unless noted, on the % scale 0 is the no-effect control and ±100 the full control effect.
SMILES,DT40 TDP1 no CPT,HT1080-NT tox,HT1080 IDH1KD tx,IL-1B inflam inh,TDP1 cell CPT
CCOC(=O)C1CCN(c2nc(C)nc3c2oc2ccccc23)CC1,23.1µM*,2.9%,-11.2%,4.2,23.1µM*
O=C(N/N=C/c1ccc2c(c1)OCO2)c1ccccn1,?,?,?,-23.8,?
CNCCCCOc1ccccc1Cc1ccccc1,8.41µM*,/,/,/,7.5µM*
COc1ccc(-n2cnnc2SCc2csc(-c3ccccc3)n2)cc1,-27.0%,-2.3%,0.4%,8.4,-13.9%
CCCCC(C(=O)N/N=C/c1ccccn1)C(=O)N/N=C/c1ccccn1,-11.2%,-0.1%,1.8%,/,-4.6%
COc1ccccc1/C=C1\SC(N2CCC(C)CC2)=NC1=O,23.1µM*,6.9%,10.6%,?,?
O=C(NCCc1ccc(Cl)cc1)C1CCC(CNc2nc(=S)[nH]c3ccccc23)CC1 (stereo unspecified),9.2µM*,-10.0%,3.3%,-2.9,6.51µM*
CC(C)[C@H](NC(=O)c1ccc(F)cc1)C(=O)NC1=NCCS1,-15.8%,2.6%,-0.9%,6.6,-26.3%
COc1cc(/C=C(/NC(=O)c2ccccc2)C(=O)N2CCOCC2)c([N+](=O)[O-])cc1OC,1.7%,1.0%,15.8%,1.0,-0.8%
CCc1nc2c(OCC(=O)C(C)(C)C)cccn2c1N(C)C(=O)c1ccco1,-2.7%,27.4%,?,3.2,-6.8%
CCn1c(C(=O)NCc2cccnc2)cc2sc(Cl)cc21,?,?,?,-11.4,-28.5%
Cc1cccc(-n2nnnc2S(C)(=O)=O)c1,0.731µM*,/,/,/,1.16µM*
Cc1nc(Cl)sc1C(=O)Nc1ccc(C(F)(F)F)cc1,-7.9%,2.4%,1.1%,-64.6*,-21.5%
COc1ccc(OC)c(NC(=O)c2ccccc2N(C)S(=O)(=O)c2ccc(C)cc2)c1,?,-2.6%,-1.4%,-27.4,?
CS(=O)(=O)N1CCN(c2ccc(NC(=S)NC(=O)c3ccc4c(c3)OCO4)cc2)CC1,?,-8.7%,-1.9%,56.0,-16.5%
Cc1ccc(C)c(N2CCN(S(=O)(=O)c3c(C(=O)N4CCCCC4)c(C)n(C)c3C)CC2)c1,0.7%,-0.5%,-6.2%,-3.2,-22.8%
Cc1ccc(-c2csc(NC(=O)C[n+]3cc(-c4ccc(C)cc4)n4c3CCC4)n2)cc1,9.2µM*,?,16.4µM*,-93.5*,5.8µM*
CCN(CC)S(=O)(=O)c1ccc(NN=c2c(=O)c3ccccc3c2=O)cc1,0.1%,-3.0%,-0.9%,20.6,-12.0%
Nc1nc(-c2ccc(F)cc2)cs1,-14.2%,-5.4%,13.6%,-3.8,-6.1%
CC(CCc1ccccc1)NC(=O)COC(=O)c1ccc([N+](=O)[O-])cc1 (stereo unspecified),10.3%,9.5%,-2.7%,28.6,9.2%
O=C(CCCCCN1C(=O)c2ccccc2C1=O)Nc1ccc(C(=O)O)cc1,-0.9%,10.2%,10.7%,26.4,13.1%
S=c1[nH]nc(CCc2ccccc2)n1-c1ccccc1,-12.3%,7.3%,2.2%,18.9,-1.2%
CCc1ccc2oc(-c3ccc(OC)cc3)cc(=Nc3cccc(C(=O)O)c3)c2c1,?,-3.8%,-19.6%,-66.2*,?
CCN(CC)S(=O)(=O)c1cc(NC(=O)C2CCN(c3ncnc4sc(C)c(C)c34)CC2)ccc1Cl,20.6µM*,?,-26.2%,-28.4,14.6µM*
CCc1ccc(C(=O)c2cn(CC(=O)Nc3ccc(Cl)cc3)c3cc4c(cc3c2=O)OCO4)cc1,16.4µM*,/,/,/,14.6µM*
SMILES,DT40 TDP1 no CPT,HT1080-NT tox,HT1080 IDH1KD tx,IL-1B inflam inh,TDP1 cell CPT
CN(C)CCNC(=O)c1cccc(-c2cnc3c(NC=O)cc(-c4cccs4)cn23)c1,?,?,?,-10.2,?
CCN1CCN(S(=O)(=O)c2ccc(Cl)c(C(=O)N(CCc3ccccc3)Cc3ccccc3)c2)CC1,23.1µM*,?,?,-12.6,23.1µM*
CCCCC[C@H]1CN(Cc2ccccc2)C(=O)[C@@H]1CC(=O)NCc1ccccc1,14.1µM*,-10.9%,-8.1%,-51.5*,11.2µM*
COc1ccc(-n2cc(C(=O)NCCc3cc(OC)ccc3OC)c3ccccc3c2=O)cc1,20.6µM*,/,/,/,16.4µM*
COc1ccc(C(CNC(=O)CSc2ccccc2C)N(C)C)cc1 (stereo unspecified),?,-20.0%,-0.5%,-4.7,7.0%
COc1ccccc1NC(=O)c1ccc(NC(=O)COC(=O)C2(C)CC2(Cl)Cl)cc1 (stereo unspecified),?,-2.1%,-15.2%,-13.1,-18.7%
Cc1ccc(Sc2sc(=O)n(C)c2S(=O)(=O)c2ccc(C)cc2)cc1,20.6µM*,16.0%,3.8%,4.2,?
O=C(CSCc1cccc(Br)c1)N=Nc1c(O)[nH]c2ccccc12,-25.8%,-1.8%,1.6%,12.6,-10.3%
CCNC(=O)C1(C)CCN(Cc2cccc(Oc3ccccc3)c2)C1 (stereo unspecified),16.4µM*,-22.8%,?,0.6,?
Cc1cc(C)cc(-n2c(C)cc(/C=N/NC(=O)CSc3ncccn3)c2C)c1,?,?,?,0.9,25.9µM*
Cc1c(C(=O)Nc2cccc([N+](=O)[O-])c2)sc2ncn(CC(=O)N3CCOCC3)c(=O)c12,-30.0%,0.9%,7.0%,-0.4,?
S=C(Nc1ccccc1Cl)N(Cc1ccccc1)Cc1ccccn1,?,-10.7%,-18.2%,-51.6*,?
CC(=O)NCc1ccc(S(=O)(=O)N2CCCN(C)CC2)cc1,23.1µM*,27.0%,?,7.5,?
C#Cc1cccc(Nc2ncnc3cc(OCCOC)c(OCCOC)cc23)c1,13.3µM*,/,/,/,?
COc1cc2c(cc1OC)C(c1ccco1)CC(=O)N2 (stereo unspecified),7.6%,-0.3%,-2.9%,5.5,-5.9%
COc1ccccc1C(=O)NCC(c1cccs1)N1CCc2ccccc21 (stereo unspecified),18.4µM*,-1.0%,-15.0%,-0.6,20.6µM*
Cn1c(CN2CCCCC2)nc2cc(NS(=O)(=O)c3ccc(Cl)cc3)ccc21,-21.9%,-28.7%,-14.4%,-15.6,?
CCOCCn1c2ccccc2c2nc3ccccc3nc21,?,-0.3%,-0.7%,?,?
COc1ccc(C2CC(c3cccc(C)c3)n3ncnc3N2)cc1 (stereo unspecified),-23.8%,-0.7%,4.4%,-7.7,?
CCOc1ccc(S(=O)(=O)N2CC(=O)Nc3ccccc32)cc1,?,?,11.6µM*,52.3,?
